# Out of some 220,000 compounds screened, about 910 (0.41%) were called active. The sample holds actives, similar compounds and a random draw of the others, so the mix is not that of the screen. Potency and affinity values are given separately. Values without a mark were called inactive.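 Rule for the calls: active = primary inhibition above the hit cutoff, then over 50% inhibition at one or more dose response concentrations (cut at about 23% in these data, passing the limit was not always enough); inconclusive = conflicting primary data, or primary hits not chosen for dose response; inactive = low primary inhibition, or under 50% at every dose.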
# Target: Aminopeptidase N (Plasmodium falciparum (isolate 3D7)) (UniProt O96935)
# Sequence (O96935 whole entry, looked up): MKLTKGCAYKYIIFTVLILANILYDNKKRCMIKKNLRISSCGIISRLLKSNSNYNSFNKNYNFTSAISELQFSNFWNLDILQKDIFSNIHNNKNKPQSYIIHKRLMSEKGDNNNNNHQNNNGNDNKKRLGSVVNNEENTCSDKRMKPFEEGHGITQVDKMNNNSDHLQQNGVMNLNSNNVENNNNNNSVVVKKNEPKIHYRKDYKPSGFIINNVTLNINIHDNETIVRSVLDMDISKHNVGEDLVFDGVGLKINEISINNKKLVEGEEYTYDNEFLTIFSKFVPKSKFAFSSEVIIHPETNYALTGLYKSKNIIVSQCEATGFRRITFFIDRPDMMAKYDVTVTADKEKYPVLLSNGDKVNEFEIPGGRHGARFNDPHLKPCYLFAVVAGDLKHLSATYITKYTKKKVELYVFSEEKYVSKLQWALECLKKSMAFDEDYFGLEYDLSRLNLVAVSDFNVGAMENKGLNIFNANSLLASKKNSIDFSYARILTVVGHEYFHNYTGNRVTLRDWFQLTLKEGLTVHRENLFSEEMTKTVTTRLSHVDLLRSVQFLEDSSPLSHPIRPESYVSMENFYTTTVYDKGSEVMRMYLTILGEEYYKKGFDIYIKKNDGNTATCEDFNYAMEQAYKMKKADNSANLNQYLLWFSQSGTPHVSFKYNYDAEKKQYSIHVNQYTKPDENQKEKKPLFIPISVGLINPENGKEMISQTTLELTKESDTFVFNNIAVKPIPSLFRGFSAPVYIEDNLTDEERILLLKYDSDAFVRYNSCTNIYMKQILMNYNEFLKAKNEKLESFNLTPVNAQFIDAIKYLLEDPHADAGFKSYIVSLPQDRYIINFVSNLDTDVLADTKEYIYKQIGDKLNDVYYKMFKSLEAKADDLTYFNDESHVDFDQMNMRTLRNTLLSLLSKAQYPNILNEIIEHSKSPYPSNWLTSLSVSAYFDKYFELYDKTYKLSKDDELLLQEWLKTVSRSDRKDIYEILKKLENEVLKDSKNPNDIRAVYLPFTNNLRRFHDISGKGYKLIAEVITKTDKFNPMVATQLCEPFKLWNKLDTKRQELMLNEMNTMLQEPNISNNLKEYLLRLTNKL
# Experiment: malaria alanyl aminopeptidase activity blockers – biochemical, fluorogenic H-Leu-NHMec substrate, 1536-well (AID 1445);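 note: plate controls were DMSO full reaction for no effect and no enzyme background for full effect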
# Conditions: recombinant M1AAP, H-Leu-NHMec fluorogenic kinetic assay; at 30 µM, hits give high values unless noted
row,Compound,inhibition
1,CC(C)(C)c1ccc(C(=O)/C=C2\NC(=O)CS2)cc1,7.72%
2,Cc1c(Cl)cccc1NC(=O)CCC(=O)N/N=C/c1ccc[nH]1,6.91%
3,CS(=O)(=O)N(CC(=O)NCc1ccccc1Cl)C1CCCCC1,-3.91%
4,COc1ccc(/C(C)=N\Nc2nc(-c3ccc(Cl)cc3)cc(C(F)(F)F)n2)cc1OC,-2.08%
5,COc1cc(/C=C2\SC(=S)N(N3CCOCC3)C2=O)ccc1O,-11.3%
6,Cc1cccn2c(=O)c3cc(C(=O)NCC4CCCO4)c(=N)n(CCN4CCOCC4)c3nc12 (centres undefined),8.4%
7,O=C(CSc1nc2ccccc2n1CC(=O)N1CCOCC1)N1CCCC1,1.43%
8,CCC(=O)Nc1nc(C)c(-c2csc(Nc3ccc(S(=O)(=O)Nc4cc(C)on4)cc3)n2)s1,6.43%
9,O=C1c2oc3ccccc3c(=O)c2C(c2cccs2)N1CCCN1CCOCC1 (centres undefined),16.3%
10,CCC(=O)Oc1oc(-c2ccccc2)nc1C=Nc1ccc(C)cc1,1.55%
11,COc1ccc(-c2nc(CSCC(=O)N3CCN(C)CC3)c(C)o2)cc1OC,1.38%
12,Cc1nn(-c2ccccc2)c(Cl)c1/C=N/Nc1nnc(C)c(=O)[nH]1,-2.22%
13,COc1cc(/C=C2\SC(=S)N(N(C)c3ccccc3)C2=O)ccc1O,3.49%
14,CN1C(=O)/C(=C/c2coc3ccc(O)cc3c2=O)SC1=S,-2.96%
15,O=C1c2ccccc2C(=O)N1c1ccc(-c2nc3ccccc3o2)cc1,-1.24%
16,COc1cccc(NC(=O)Cc2nnc(SCCOc3ccccc3)n2C)c1,8.03%
17,COc1ccc(OCCC(=O)OCC(=O)Nc2cccc(Br)c2)cc1,2.82%
18,COc1cc(C)c(S(=O)(=O)NC2CC(C)(C)NC(C)(C)C2)cc1C,-4.25%
19,COC(=O)c1nc(N)sc1-c1ccc(Cl)cc1,7.93%
20,CS(=O)(=O)N1CCCC(C(=O)c2cccc(Cl)c2)C1 (centres undefined),-1.4%
21,CCOC(=O)N1CCC(NC(=O)C2=CCN(S(=O)(=O)c3ccc(F)cc3)CC2)CC1,-3%
22,CCN(CC)Cc1c(O)c(Cl)cc2c(C)c(C)c(=O)oc12,23.6% (active)
23,COC(=O)c1ccc(/C=C2\N=C(SC)SC2=O)cc1,6.81%
24,O=C(CC(Cc1ccccc1)c1ccco1)NC1CCCCC1 (centres undefined),3.48%
25,Cc1ccc(-c2ccc(=O)n(CC(=O)Nc3cccc(C(=O)N4CCN(C)CC4)c3)n2)cc1,6.7%

row,Compound,inhibition
1,Cc1ccc(C(=O)N2CCCC(c3ccc(Cl)cc3)=N2)cc1,-2.39%
2,O=Cc1ccc(-c2ccc(F)cc2)o1,12.4%
3,CCNC(=S)N(CCc1ccc(S(N)(=O)=O)cc1)C1CC(=O)N(c2ccccc2)C1=O (centres undefined),2.82%
4,CN1CCN(C(=O)c2cc(Cl)ccc2Cl)CC1,8.9%
5,Cc1cc(C(=O)OCn2nnc3ccccc3c2=O)c(C)n1-c1ccccc1,0.48%
6,COc1ccc2[nH]c(=O)c(CN(Cc3nnnn3Cc3ccco3)C3CCCCC3)cc2c1,16%
7,COc1cccc(-c2nnc(SCN3C(=O)c4ccccc4C3=O)n2C)c1,-1.36%
8,CCOc1ccc(C(=O)N[C@H](C(=O)Nc2ccc(OC)c(S(=O)(=O)N3CCOCC3)c2)C(C)C)cc1,2.14%
9,Cc1cc(C)cc(N(C(=O)c2nsc(Cl)c2Cl)C(C(=O)NC2CCCC2)c2ccc(O)cc2)c1 (centres undefined),-3.07%
10,O=[N+]([O-])c1ccc(S(=O)(=O)Nc2nc3ccccc3nc2Nc2ccccc2)cc1,2.42%
11,O=C(Oc1c(Cl)cc(Cl)c2ccccc12)N1CCCC1,13.6%
12,CCC(=O)NC(=S)Nc1ccc(N2CCOCC2)cc1,4.46%
13,CSc1ccc(Cl)c(C(=O)NC2CCCC2)c1,1.66%
14,CC(=O)Cc1nsc(NC(=O)c2ccc(COc3ccccc3)o2)n1,26.3% (active)
15,CC1(C)Oc2ccc3ccc(=O)oc3c2/C(=C/N)C1=O,8.41%
16,CC(=O)Nc1ccccc1-c1nc2ccc(C(=O)N3CCN(c4cc(C)ccc4C)CC3)cc2[nH]c1=O,4.66%
17,CC1CCCCC1NC(=O)CSc1nnc(CNC(=O)c2ccccc2)n1C (centres undefined),-2.54%
18,CCOc1cccc2cc(C(=O)Nc3ccccc3-c3ccccc3)c(=O)oc12,1.66%
19,O=S(=O)(Nc1cccc(S(=O)(=O)N2CCCCCC2)c1)c1ccccc1,-2%
20,CCC(=O)c1c(NC(C)C)cc(C)oc1=O,2.35%
21,Brc1cc2c(cc1C1Nc3ccccc3C3C=CCC31)OCO2 (centres undefined),6.9%
22,O=C(NCc1cccs1)C1CCC(CNS(=O)(=O)c2ccc(Br)s2)CC1 (centres undefined),-4.74%
23,CC(C)CN(CCOc1cccc(N2C(=O)C3=C(CCCC3)C2=O)c1)CC(C)C,3.32%
24,O=C(CSc1nnc(SCc2ccc(Cl)cc2)s1)N/N=C/c1ccccc1C(=O)O,2.73%
25,CCC1=NN2C(=N)/C(=C\c3cccn3-c3ccc(Cl)cc3)C(=O)N=C2S1,8.09%

row,Compound,inhibition
1,Cc1cc(SCC(=O)N/N=C/c2ccc(O)c(O)c2)c(C)cc1Br,-0.74%
2,O=C(O)COc1ccccc1/C=N/NC(=O)CSc1nnc(SCc2cccc3ccccc23)s1,11.9%
3,COC(=O)COC(=O)c1ccc(-n2nnnc2SC)cc1,-3%
4,COc1ccc(S(=O)(=O)N2CCC(C(=O)Nc3ccc4c(c3)OCCO4)CC2)cc1OC,1.25%
5,CCN(Cc1ccccc1)C(=O)c1cc(COc2c(F)cccc2F)on1,5%
6,COc1ccc(NC(=S)N2CCN(C(=O)C3CCCO3)CC2)c(OC)c1 (centres undefined),1.1%
7,Cc1ccccc1C(=O)NC1CCN(CC(=O)Nc2ccc3c(c2)OCCO3)CC1,-1.09%
8,O=C(NCc1cccs1)C(Cc1ccccc1)NS(=O)(=O)c1cccs1 (centres undefined),13.3%
9,O=C(NNC(=O)c1cc(-c2ccccc2)nc2ccccc12)Nc1cccc(Cl)c1,6.82%
10,Cc1nc2sc3c(c2c(=O)o1)CCC3,7.65%
11,CC1(CC(=O)N/N=C/c2cc3c(cc2Br)OCO3)OCCO1,9.79%
12,O=C(NCc1ccccn1)C(=O)NCc1ccccn1,5.31%
13,COc1cccc(Cn2nnc(C(=O)Nc3cc(C)ccc3OC)c2N)c1,7.36%
14,CN(CCc1ccccn1)C(=O)Nc1ccc(C(C)(C)C)cc1,2.28%
15,COc1ccc(NS(=O)(=O)c2cccc(C(=O)N/N=C/c3ccc(O)cc3)c2)cc1,7.62%
16,CC(CN1CCCCC1)OC(=O)C1c2ccccc2Oc2ccccc21 (centres undefined),1.62%
17,CCN1CCN(CCCNC(=O)c2cn(CCOC)c(=O)c3c2c2ccccc2n3C)CC1,17.7%
18,CN(C)c1ccc(/C=C2\C(=N)N3C(=NC2=O)Sc2cc(S(C)(=O)=O)ccc23)cc1,12.4%
19,COC(=O)c1c(NC(=O)COC(=O)c2ccccc2O)sc2c1CCCCC2,2.42%
20,CC1(NC(=S)NCCCCCCNC(=S)NC2(C)CCS(=O)(=O)C2)CCS(=O)(=O)C1 (centres undefined),-1.81%
21,COc1cc(/C=C2\SC(=Nc3ccccc3)N(CCc3c[nH]c4ccccc34)C2=O)ccc1OC(C)C(=O)O (centres undefined),16.3%
22,COc1ccccc1NS(=O)(=O)c1cc(NC(=O)c2cccs2)ccc1N1CCOCC1,3.5%
23,Cc1ccc(NC(=O)c2ccccc2NS(=O)(=O)c2ccc(F)cc2)cc1S(=O)(=O)N1CCCCC1,14.4%
24,CCC(C)(C)n1nnnc1C(c1ccc2ncccc2c1)N1CCN(c2ccc(O)cc2)CC1 (centres undefined),4.2%
25,COc1cccc(C(=O)OCC(=O)c2c[nH]c3ccccc23)c1O,6.87%

row,Compound,inhibition
1,O=c1cc(-c2ccccc2)c2ccc(O)c(CN3CCCCC3)c2o1,11.4%
2,CC(=O)Nc1ccc(S(=O)(=O)NCC(=O)OCC(=O)NC(=O)c2cccn2C)cc1,3.48%
3,COC(=O)/C(N=Nc1cccc(C(F)(F)F)c1)=C(\C)O,8.29%
4,NS(=O)(=O)c1ccc(NC(=S)NC(=O)/C=C/c2ccco2)cc1,22.5%
5,O=C(CSc1nc2c(c(=O)n1-c1ccc(F)cc1)SCC2)NCC1CCCO1 (centres undefined),15.6%
6,Cc1cccc(C)c1-n1c(C)cc(/C=N/NC(=O)CSc2ncccn2)c1C,4.32%
7,Cc1ccc(S(=O)(=O)NN2C(=O)/C(=C/c3ccccn3)SC2=S)cc1,17.4%
8,Cc1cccc(S(=O)(=O)NNC(=O)c2cc(-c3ccc(F)cc3)nc3ccccc23)c1,15.2%
9,O=C(Nc1ccccc1C(=O)NC(Cc1c[nH]c2ccccc12)C(=O)O)c1ccco1 (centres undefined),7.54%
10,O=c1[nH]c2sc3c(c2c2nncn12)CCCC3,2.29%
11,COc1ccc(C(=O)CC(=O)c2ccccc2O)cc1OC,2.33%
12,O=C(c1cccc(Oc2c(Cl)cccc2[N+](=O)[O-])c1)N1CCCCC1,4.82%
13,Cc1ccc(CNC(=O)CCc2ccc(S(=O)(=O)NCC(C)C)cc2)cc1,8.45%
14,FC(F)C(F)(F)C1=CC(c2cccs2)=NCCN1,6.95%
15,COc1ccc(CCNC(=O)[C@@H](NC(=O)c2ccccc2F)C(C)C)cc1OC,0.88%
16,Nc1ncc(Br)cc1S(=O)(=O)NCCC(=O)Nc1cccc(Cl)c1,0.42%
17,O=C(O)CC/C(=C\c1cccc(NC(=O)c2ccccc2Cl)c1)c1nc2ccccc2s1,18%
18,CCN1C(=O)/C(=c2\sc3nc(=O)c(Cc4ccccc4)nn3c2=O)c2ccccc21,7.93%
19,CCCS(=O)(=O)N1CCN(C(=O)c2ccco2)CC1,12.4%
20,COc1cc(NC(=O)c2cccs2)c(OC)cc1NC(=O)CCn1nnc2ccccc21,25% (active)
21,O=c1c(=Nc2ccccc2O)c(=O)c2ccccc12,-8.18%
22,O=C(CNC(=O)c1ccc(F)cc1)Nc1ccccc1C(F)(F)F,-1.13%
23,O=C(O)c1cccc(S(=O)(=O)Nc2ccccc2Cl)c1,0.86%
24,COc1cc(/C=N/n2cnnc2)ccc1OS(=O)(=O)c1ccccc1[N+](=O)[O-],-1.85%

# Reference: PubChem BioAssay AID1445 (SRMLSC, 2008)
